Screens from PubChem.
Sampled rows, rich in hits. Any-hit rate of the full collection: about 1.2%.
NALP1 yeast inh = NALP1 inhibition; S. cerevisiae NALP1/ASC/caspase-1 growth, X-gal OD620, 72 h; inhibition, % at 10 µM; hit rate 0.61% among 280,000; in the data active = inhibition mostly above about 24%, no sharp cut-off; inactive = mostly below about 32%
A3A deaminase = inhibitors of human APOBEC3A DNA deaminase | hit rate 0.41% among 330,000 | AID 493011 | inhibition, % at 20 µM | recombinant A3A, FAM/TAMRA ssDNA deamination fluorescence;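 active = at least 40% inhibition at 20 µM here, with at most 30% in a related deaminase screen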;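 also: plate controls were A3A with DMSO for no effect and wells lacking A3A enzyme for full effect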
Target sequence (P31941 whole entry, looked up): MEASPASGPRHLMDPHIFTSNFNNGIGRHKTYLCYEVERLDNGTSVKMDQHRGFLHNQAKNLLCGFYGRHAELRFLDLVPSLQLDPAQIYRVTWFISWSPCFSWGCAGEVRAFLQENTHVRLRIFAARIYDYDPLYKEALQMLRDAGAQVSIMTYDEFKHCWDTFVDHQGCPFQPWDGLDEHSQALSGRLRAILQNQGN
A3G deaminase = blocks human APOBEC3G single-stranded DNA deamination | Q9HC16 | recombinant A3G, ssDNA deamination FAM/TAMRA fluorescence | inhibition, % at 20 µM | hit rate 0.28% among 330,000;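 active = inhibition of at least 40% at 20 µM, with no more than 30% in the related APOBEC3A deaminase screen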;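 also: plate controls were DMSO wells with A3G for no effect and wells lacking A3G enzyme for full effect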
Target sequence (Q9HC16 whole entry, looked up): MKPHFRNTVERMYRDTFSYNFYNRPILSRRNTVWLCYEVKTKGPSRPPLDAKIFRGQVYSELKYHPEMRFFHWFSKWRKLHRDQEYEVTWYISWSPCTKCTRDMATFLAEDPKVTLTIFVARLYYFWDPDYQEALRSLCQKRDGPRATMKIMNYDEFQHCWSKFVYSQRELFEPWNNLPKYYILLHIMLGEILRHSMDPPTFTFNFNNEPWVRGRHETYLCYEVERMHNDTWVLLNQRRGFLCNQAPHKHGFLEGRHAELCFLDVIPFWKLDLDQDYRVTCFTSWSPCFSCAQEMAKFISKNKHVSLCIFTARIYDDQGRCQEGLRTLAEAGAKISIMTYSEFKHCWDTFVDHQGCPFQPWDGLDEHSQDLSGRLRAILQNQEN
PolyA inhibitor = inhibitors of polyadenylation in S. cerevisiae. S. cerevisiae SKY197-pL101 polyadenylation reporter, beta-gal luminescence; efflux-impaired pdr1/pdr3 knockout yeast; score 100 = 6 SD above DMSO. hit rate 0.02% among 300,000. activity score, % at 12 µM;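 active = lowest replicate activity score at least 50, where 100 means six control SD above control mean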;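 also: yeast exposed to compound for 9 h at 30 °C; higher score means more reporter readthrough which indicates perturbed polyadenylation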
A3A conf = confirmation of human APOBEC3A DNA deaminase inhibitors; inhibition, % at 20 µM; shares compounds with A3A deaminase; hit rate 63% among 1,400; recombinant A3A, ssDNA deaminase UDG fluorescence assay; AID 493151;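 active = inhibition reaching a set limit, 80% of the first screen's cutoff, at 20 µM in any replicate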;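 also: plate controls were DMSO wells with A3A for no effect and wells lacking A3A enzyme for full effect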
UDG ctr A3A = UDG inhibition in APOBEC3A counter-screen; shares compounds with A3A deaminase; UDG counterscreen, FAM/TAMRA uracil oligo fluorescence; inhibition, % at 20 µM; 1,000 tested, under 10 active; AID 504714; call rule not given here
Starred values were filed as active, the others as inactive; ? = inconclusive; · = not tested or not shown.

SMILES | NALP1 yeast inh | A3A deaminase | A3G deaminase | PolyA inhibitor | A3A conf | UDG ctr A3A
CCOC(=O)CC(NS(=O)(=O)c1ccc2[nH]cc(C(=O)O)c(=O)c2c1)c1ccc(OCC)c(OC)c1 (stereo not given) | -3.7 | 46.7* | 14.1 | -9.2 | 32.6* | ·
O=C(O)C1C2C=CC(C2)C1C(=O)N1CCN(C/C=C/c2ccccc2)CC1 (stereo not given) | -1.3 | 46.9* | 0.5 | -4.1 | 1.4 | ·
CC(Oc1ccc(C(C)(C)C)cc1)C(=O)NC1CC(C)(C)NC(C)(C)C1 (stereo not given) | 19.3 | -4.5 | -7.1 | 12.2 | · | ·
Cc1ccc(-c2c(C(=O)N/N=C/c3ccco3)nnn2-c2nonc2N)cc1 | 8.8 | 60.9* | 3.5 | -8.7 | -1.8 | ·
CCOC(=O)CCNC(=O)N1CCCC(Cc2ccccc2)(C(=O)OCC)C1 (stereo not given) | 4.4 | -2.5 | -5.8 | -8.8 | · | ·
O=C1Nc2ccccc2SC1c1ccccc1 (stereo not given) | -6.3 | · | · | -11.4 | · | ·
C[n+]1cccc(C(=O)Nc2ccccc2)c1 | -4.4 | 70.4* | 17.5 | 1.6 | 57.0* | -2.1
C[N+]1(CC(=O)OCCCc2ccccc2)CCOCC1 | 9.0 | 68.7* | 23.6 | -5.8 | 91.7* | 5.4
O=C(CCS(=O)(=O)c1ccc(Cl)cc1)Nc1ccc(N2CCOCC2)cc1 | 0.3 | -1.0 | -1.3 | 8.9 | · | ·
CC(C)CC(=O)N1CCN(Cc2ccc(Cl)cc2)CC1 | 14.9 | -2.1 | -6.3 | 22.0 | · | ·
Nc1ncnc(NCc2ccccc2)c1[N+](=O)[O-] | 8.7 | -1.0 | -2.8 | 5.2 | · | ·
CCOC(=O)c1c(/N=C/c2ccccc2O)sc2c1CCC2 | 23.0 | 97.6* | -3.8 | 21.7 | -3.1 | -2.5
CCN1C(=NCc2ccc(OC)cc2)N[C@@H](c2ccccc2)[C@H](C(=O)OC)[C@H]1C | · | 40.9* | 8.2 | · | 56.1* | -2.2
CCOc1cc(/C=N/NC(=O)c2nnn(-c3nonc3N)c2C)ccc1OCc1cccc(F)c1 | 23.3 | -4.2 | -2.6 | -13.8 | · | ·
O=C(CSc1nccc(=O)[nH]1)N1N=C2/C(=C/c3ccco3)CCCC2C1c1ccco1 (stereo not given) | 10.9 | 45.9* | 26.7 | 0.8 | 34.1* | 0.4
O=C(CN1C(=O)NC2(CCCCC2)C1=O)Nc1cc(C(F)(F)F)ccc1N1CCOCC1 | · | 8.3 | 11.0 | · | · | ·
CCCCCn1c2c(c(=N)c3ccccc31)CCC2 | 0.9 | 57.5* | 18.2 | -5.5 | 74.3* | 1.5
Cc1ccc(-c2n[nH]c(=S)n2/N=C/c2cccs2)cc1 | 36.5 | -8.9 | 16.7 | 2.1 | · | ·
Cc1nnc(NC(=O)C(C)Sc2nncn2C)s1 (stereo not given) | · | 68.8* | -2.9 | -28.0 | -7.8 | -3.3
Cc1ccc(S(=O)(=O)N(CCC(=O)N2CCOCC2)c2ccccc2)cc1 | · | 61.8* | 8.8 | · | 27.1 | ·
O=C(NCCCO)c1cc([N+](=O)[O-])cc2c1C=Cc1ccccc1O2 | -7.6 | 46.8* | 5.9 | -2.8 | 20.3 | ·
CCCn1c(C(C)Nc2nc(-c3cc(Cl)c(N)c(Cl)c3)cs2)nc2cc(Cl)c(N3CCCCC3)cc21 (stereo not given) | 5.4 | -2.2 | -7.0 | -14.2 | · | ·
O=C(Nc1nnc(SCc2c(Cl)cccc2Cl)s1)C1CC(=O)N(c2ccc3c(c2)OCCO3)C1 (stereo not given) | -25.4 | 64.2* | 21.1 | 10.1 | 23.4 | ·
Cc1ccc(NC(=O)CC(=O)Nc2ccc(C)c(C)c2)cc1C | 8.8 | 1.5 | -3.3 | -1.4 | · | ·
CCN(CC)c1cc(C)c2ccccc2n1 | -76.7 | 57.4* | 16.1 | -6.1 | 7.1 | ·
SMILES | NALP1 yeast inh | A3A deaminase | A3G deaminase | PolyA inhibitor | A3A conf | UDG ctr A3A
Cc1cccc(NC(=O)CSCC(=O)Nc2cc(S(=O)(=O)N3CCOCC3)ccc2N2CCCC2)c1 | 7.4 | 95.7* | -7.6 | 5.1 | 3.2 | -2.5
COc1ccc(-c2cc(C(F)F)n3ncc(C(=O)Nc4c(C)n(C)n(-c5ccccc5)c4=O)c3n2)cc1 | -16.8 | -1.5 | -4.4 | -13.9 | · | ·
CCCCn1c(-c2csc(CCC)c2)n[nH]c1=S | -18.5 | · | · | 18.0 | · | ·
CCOC(=O)C1CCN(S(=O)(=O)c2ccc3c(c2)CC(=O)N3C)CC1 | 22.1 | 51.6* | 27.8 | 14.5 | 54.9* | -4.3
Cc1cc(C)n2nc(SCC(=O)NC(=O)c3ccccc3)nc2n1 | · | -4.8 | -7.9 | · | · | ·
Cc1ccc2nc(Cl)c(/C=N/Nc3ccc(C(=O)O)cc3)cc2c1 | · | 0.1 | -6.2 | ? | · | ·
CC(C)(C)C(=O)OCCNc1nc(-c2ccccc2)nc2ccccc12 | 35.4 | -5.6 | -2.7 | 8.3 | · | ·
CC1(C)CN(c2cccc(-c3ccnc4ncnn34)c2)C1=O | -17.3 | 53.7* | -7.8 | -3.4 | -7.9 | -2.3
O=C(Nc1nnc(SCc2ccc(F)cc2)s1)C1CC(=O)N(c2ccc3c(c2)OCCO3)C1 (stereo not given) | · | -1.3 | 0.4 | -0.2 | · | ·
COc1cc(/C=C/c2cccc[n+]2C)ccc1OCC(=O)Nc1cccc(Cl)c1 | 14.4 | 80.8* | 18.5 | 33.2 | 75.2* | 2.8
Cc1cc(C)nc(SCC(=O)N/N=C/c2cccn2-c2cccc(C(F)(F)F)c2)n1 | 12.4 | 42.0* | 9.8 | -5.7 | 17.2 | ·
CCC(C)[C@H](NC(=O)N1CC(=O)Nc2ccccc21)C(=O)N1CCC[C@H]1C(=O)O (stereo not given in full) | 11.3 | 0.7 | -5.4 | 6.1 | · | ·
CC1=NC(=O)C(N=Nc2cccc(C(=O)O)c2)N1c1ccccc1 (stereo not given) | 3.1 | 42.5* | 15.0 | · | 63.2* | 1.6
O=C1N=C(N2CCCC2C(=O)O)S/C1=C\c1ccco1 (stereo not given) | 16.9 | 43.7* | 10.9 | -3.4 | 19.2* | 2.7
Cc1n[nH]c(C)c1S(=O)(=O)N1CCC(C(=O)N2CCn3c2nc2ccccc23)CC1 | -2.7 | 98.4* | -3.5 | -23.3 | -5.8 | -3.6
CCCCn1c2c(c(=N)c3ccccc31)CCC2 | 7.8 | 87.7* | 22.7 | -7.5 | 41.5* | 2.3
O=C(Nc1nc(-c2ccco2)c(-c2ccco2)s1)C1CC(=O)N(c2ccc3c(c2)OCCO3)C1 (stereo not given) | 20.6 | 49.2* | 27.2 | 2.2 | 36.7* | -4.2
CC1(C)CC(N2CCCC2)=CC(=[N+]2CCCCCC2)C1 | 8.0 | 62.4* | 25.8 | 7.0 | 68.2* | -0.1
Cc1ccc(C)c(N2CCN(C(=O)Cn3c(=O)oc4cc(S(=O)(=O)N5CCCC5)ccc43)CC2)c1 | 22.3 | 3.1 | -4.2 | -7.1 | · | ·
CCc1sc(C(=O)Nc2nc(C)cs2)cc1C | 28.1 | -2.1 | -7.9 | -20.3 | · | ·
CCOc1ccc(NC(=O)CCC(=O)NNC(=O)c2ccccc2Cl)cc1 | 1.5 | -0.3 | -9.0 | · | · | ·
